Some test systems named below: DU-145 prostate; K-562 leukemia; MALME-3M melanoma; MDA-MB-231 breast; SF-268 CNS; SF-295 CNS; SF-539 CNS; UACC-257 melanoma; M14 melanoma; HCT-15 colon; HT29 colon; SNB-75 CNS; SNB-19 CNS; U251 CNS; PC-3 prostate; SK-MEL-5 melanoma; UACC-62 melanoma; LOX IMVI melanoma; SK-MEL-28 melanoma; RXF 393 renal.
Experiment in all cases: NCI-60 one-dose screen, 48 h (100 = growth as untreated, 0 = no growth, -100 = all killed)
Conditions in all cases: 10 µM

Structures are written as SMILES. The panel holds about 83,000 compounds, 20% with a hit somewhere; the sample as a whole holds those more often.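 96-well plates, one dose, 48 hours. Percent growth reported; active if below 10.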 Unmarked numbers belong to inactive results. Calls of active or inactive are those of the source.

In the case of `C/C(=N\NC(=O)c1sc(=S)n(C)c1N)c1cc2ccccc2o1`, the growth is 77.4% with DU-145 prostate; -10.9% (active) with K-562 leukemia; 99.3% in the assay with MALME-3M melanoma; 36% in the assay with MDA-MB-231 breast; 55.9% with SF-268 CNS; -20.6% (active) in the assay on SF-295 CNS. Moreover, the growth in the assay with SF-539 CNS was 71.9%; in the assay on UACC-257 melanoma it was 56.5%; in the assay on M14 melanoma, 40.8%; in the assay on HCT-15 colon it was 48%; in the assay with HT29 colon, 36.6%; in the assay with SNB-75 CNS, 53%. Further, the growth in the assay with SNB-19 CNS was 89.9%; in the assay with U251 CNS, 56.5%; in the assay on PC-3 prostate it was 45.5%; with SK-MEL-5 melanoma it was 43.1%; with UACC-62 melanoma, 71.3%; with LOX IMVI melanoma, 25.6%. Also, in the assay on SK-MEL-28 melanoma, the growth is 71.8%.

As to `COc1ccc2nc(/C=C/c3ccc(N(C)C)cc3)sc2c1`, the growth was 111% with DU-145 prostate; 73.5% in the assay on K-562 leukemia; 97.4% in the assay with MALME-3M melanoma; 95.6% with MDA-MB-231 breast; 102% in the assay on SF-268 CNS; 93.1% with SF-295 CNS. For the same molecule, the growth with SF-539 CNS is 103%; in the assay with UACC-257 melanoma, 119%; in the assay with M14 melanoma, 103%; in the assay with HCT-15 colon, 93.8%; with HT29 colon, 93.3%; with SNB-75 CNS, 92.3%. Further, the growth with SNB-19 CNS was 131%; with U251 CNS it was 90.7%; in the assay with PC-3 prostate, 98.9%; in the assay with SK-MEL-5 melanoma it was 90.1%; with UACC-62 melanoma it was 94.7%; with LOX IMVI melanoma it was 91.5%. In addition, in the assay on SK-MEL-28 melanoma, the growth was 109%.

With `Cc1nc2sccn2c1-c1csc(Nc2cccc(Cl)c2C)n1`, the growth is 78.7% in the assay with DU-145 prostate; 16% with K-562 leukemia; 58.9% in the assay with MALME-3M melanoma; 65.4% with MDA-MB-231 breast; 67.8% in the assay on RXF 393 renal; 80.1% in the assay on SF-268 CNS. Also, the growth in the assay with SF-295 CNS was 37.8%; with SF-539 CNS it was 63.8%; in the assay with UACC-257 melanoma it was 34%; in the assay on M14 melanoma, 50.8%; in the assay with HT29 colon it was 31%; in the assay on SNB-75 CNS it was 77.5%. In addition, the growth is 77.1% in the assay on SNB-19 CNS; 60.8% in the assay with U251 CNS; 53.1% with PC-3 prostate; 16.5% with SK-MEL-5 melanoma; 53.3% in the assay with UACC-62 melanoma; 61.4% with LOX IMVI melanoma. The growth with SK-MEL-28 melanoma was 59.7%.

As to `Cc1cc(C(C)(C)CC(C)(C)C)ccc1OCCOCC[N+](C)(C)Cc1ccccc1`, the growth is 22.4% in the assay with DU-145 prostate; -53.8% (active) in the assay with K-562 leukemia; -35.5% (active) in the assay on MALME-3M melanoma; -67.7% (active) with MDA-MB-231 breast; -69.7% (active) with SF-268 CNS; -14.3% (active) in the assay on SF-295 CNS. Further, the growth in the assay with SF-539 CNS is -82.6% (active); with UACC-257 melanoma, 22.9%; in the assay on M14 melanoma it was -83.2% (active); in the assay with HCT-15 colon, 94.6%; in the assay with HT29 colon, -81.2% (active); in the assay with SNB-75 CNS, -63.4% (active). Further, the growth was -80.8% (active) in the assay with SNB-19 CNS; -86.2% (active) with U251 CNS; -19.4% (active) with PC-3 prostate; -95.8% (active) with SK-MEL-5 melanoma; -91.9% (active) in the assay on UACC-62 melanoma; -92.9% (active) in the assay on LOX IMVI melanoma. Besides, in the assay on SK-MEL-28 melanoma, the growth was -92% (active).

For `COc1ccc(-c2csc(-c3cc(Cl)cc(Cl)c3Cl)n2)cc1`, the growth in the assay with DU-145 prostate was 99.8%; in the assay on K-562 leukemia, 83.9%; with MALME-3M melanoma, 77.7%; in the assay with MDA-MB-231 breast, 73.6%; in the assay with SF-268 CNS it was 97.1%; in the assay with SF-295 CNS, 103%. Moreover, the growth in the assay on SF-539 CNS was 94.8%; in the assay on UACC-257 melanoma, 46.2%; with M14 melanoma, 97.7%; in the assay on HCT-15 colon it was 89.2%; in the assay on HT29 colon, 101%; in the assay with SNB-75 CNS, 91.6%. Also, the growth with SNB-19 CNS is 103%; with U251 CNS, 93.3%; in the assay on PC-3 prostate, 95%; in the assay with SK-MEL-5 melanoma it was 29.2%; with UACC-62 melanoma, 63%; in the assay on LOX IMVI melanoma, 83.1%. For the same molecule, in the assay on SK-MEL-28 melanoma, the growth is 107%.

In the case of `COc1ccc(NC(=O)c2sc3nc4c(cc3c2N)C(O)CCC4)cc1` (configuration not stated), the growth in the assay with DU-145 prostate is 93.3%; with K-562 leukemia, 80.6%; with MALME-3M melanoma, 122%; in the assay with MDA-MB-231 breast, 116%; in the assay with RXF 393 renal it was 102%; in the assay on SF-268 CNS, 99.7%. In addition, the growth in the assay with SF-295 CNS was 82.4%; in the assay on SF-539 CNS, 111%; in the assay with UACC-257 melanoma it was 97.4%; with M14 melanoma, 101%; in the assay on HT29 colon, 97.8%; in the assay with SNB-75 CNS, 110%. In addition, the growth in the assay with SNB-19 CNS was 97.1%; with U251 CNS, 105%; in the assay with PC-3 prostate it was 95.7%; in the assay on SK-MEL-5 melanoma it was 99.5%; in the assay with UACC-62 melanoma, 98.9%; in the assay on LOX IMVI melanoma it was 102%. The growth in the assay on SK-MEL-28 melanoma was 102%.

For the molecule `Cc1ccccc1[P+](Cc1ccccc1)(c1ccccc1)c1ccccc1`, the growth in the assay with DU-145 prostate is 41%; in the assay with K-562 leukemia it was 7.69% (active); in the assay on MALME-3M melanoma, -1.44% (active); in the assay with MDA-MB-231 breast, 40.7%; in the assay with RXF 393 renal, 64.6%; in the assay on SF-268 CNS, 33.9%. Also, the growth in the assay with SF-295 CNS was 11%; in the assay with SF-539 CNS, 35.4%; with UACC-257 melanoma it was -26.7% (active); with M14 melanoma it was 15.1%; in the assay on HT29 colon it was 7.47% (active); in the assay on SNB-75 CNS, 6.56% (active). Moreover, the growth in the assay with SNB-19 CNS is 24.7%; in the assay on U251 CNS, 12.1%; with PC-3 prostate it was 9.34% (active); with SK-MEL-5 melanoma it was -14% (active); in the assay with UACC-62 melanoma, 0.358% (active); in the assay on LOX IMVI melanoma it was 22.4%. The growth in the assay on SK-MEL-28 melanoma is 27.3%.

Consider `COc1ccc(-c2cc(/C=C3\C(=O)Nc4cc(Cl)ccc43)[nH]n2)cc1`, for which the growth is 26.4% with DU-145 prostate; 13.3% with K-562 leukemia; 29.2% in the assay with MALME-3M melanoma; 54.5% with MDA-MB-231 breast; 9.94% (active) in the assay on RXF 393 renal; 36.5% in the assay on SF-268 CNS. The growth in the assay with SF-295 CNS is 1.51% (active); with SF-539 CNS, 4.51% (active); in the assay with UACC-257 melanoma, 62.2%; in the assay on M14 melanoma, 35%; in the assay with HT29 colon, 1.13% (active); in the assay on SNB-75 CNS, -27.5% (active). The growth is 49% with SNB-19 CNS; 40.1% in the assay with U251 CNS; 14% with PC-3 prostate; 25.1% with SK-MEL-5 melanoma; 32.4% in the assay with UACC-62 melanoma; 38.2% with LOX IMVI melanoma. Besides, the growth with SK-MEL-28 melanoma was 50.5%.

For the origin of these results see PubChem BioAssay (NCI).
